# Screening data deposited in PubChem by National Center for Advancing Translational Sciences (NCATS).
# Lassa entry inh: qHTS for Inhibitors of binding or entry into cells for Lassa Virus; Lassa virus pseudotype entry inhibition, cell reporter; Potency, µM (titrated, usually from 37.9 µM), for inactives: top-dose activity change, negative = inhibition, most hits filed as inhibitors; actives 1.2% (n = 300,000); calls by dose curve; tested in HEK293 cells; further: potency means the concentration at half of the fitted maximal effect; nearly all actives have a fitted effect of over 50% in size
# HCMV inh: qHTS Assay for inhibitors of the human cytomegalovirus (HCMV) | AID 1259415, 2018 | HFF cells, HCMV-luciferase reporter, 72 h; active compounds read low | activity change, negative = inhibition, % at 57.5 µM | actives 4.5% (n = 410,000); in the data active means activity change below about -60%; inconclusive means no clear call, values can overlap the other calls; inactive means above about -39%
#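 Two-dose cell screen: HFF monolayers treated with compounds and infected with luciferase-expressing HCMV at 1 PFU/cell, 72 h at 37C, then lysed for luciferase measurement.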
# HCV inh: qHTS Assay for Inhibitors of Hepatitis C Virus (HCV); actives 3.4% (n = 340,000); Huh7.5.1 HCVcc-Cre infection, luciferase reporter, 44 h; AID 651820, 2012; Potency, µM (doses to about 41.8 µM), for inactives: top-dose activity change, negative = inhibition, hits mostly inhibitors; active means well fitted inhibition curve with a large enough effect; inconclusive means small, poorly fitted or top-dose-only effect, or another doubt; inactive means no such curve, though single readings can be large or run the other way; further: potency means the concentration at half of the fitted maximal effect
#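 After 44 h co-culture of compound, cells and HCVcc-Cre (~0.5 moi), substrate is added for 15 min at room temperature and luciferase measured over 15 sec. Cells were seeded at 1,000/well and pre-cultured 4 h.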
# MARV entry inh: qHTS for inhibitors of binding or entry into cells for Marburg Virus; Marburg virus pseudotyped entry inhibition, cell reporter; Potency, µM (series often up to 37.8 µM), for the others: at the highest dose activity change, negative = inhibition, hits mostly inhibitors; actives 1.8% (n = 300,000); AID 540276, 2011; calls by dose curve; tested in HEK293 cells; further: potency means the concentration at half of the fitted maximal effect
# FMDV inh: High Throughput Screening for Foot and Mouth Disease Virus Antivirals; Potency, µM (series often up to 57.9 µM), without a hit: top-dose activity change, negative = inhibition, most hits filed as inhibitors; FMDV antiviral cell-based qHTS; AID 1159524, 2015; actives 1.2% (n = 410,000); calls by dose curve; tested in HEK293T cells; further: read-out not given here; potency means the concentration at half of the fitted maximal effect; nearly all actives have a fitted effect of over 45% in size
# An asterisk follows results filed as active; u = inconclusive; x = not tested or not shown; [ ] = another dose, or the depositor's remark. Sampled rows, rich in hits. Any-hit rate of the full collection: about 7.9%. On the % scale 0 is the no-effect control and ±100 the full control effect.
SMILES,Lassa entry inh,HCMV inh,HCV inh,MARV entry inh,FMDV inh
Cc1ncc2c(c1CNC(=O)c1ccc3c(c1)OCO3)CCN(C(=O)c1scc3c1CCCC3)C2,x,x,x,x,-15.7%
Cc1cc(C(=O)Nc2ccccc2-c2nc(CNC(=O)c3ccccc3Cl)c(C)o2)c(C)o1,x,x,x,x,15.6%
COc1cccc2sc(N(CCCN(C)C)C(=O)c3ccc(S(=O)(=O)N4CCCc5ccccc54)cc3)nc12,x,-71.3*,14.1µM*,x,u
COc1ccc(-c2cn3cccnc3n2)cc1NC(=O)c1ccc(Br)o1,-23.7%,-21.0,11.2µM*,-0.1%,-5.2%
CC(=O)Nc1ccc(Oc2ccc([N+](=O)[O-])cc2Cl)cc1,-5.2%,-16.1,-3.1%,u,u
CC1CC(Nc2ccccc2)c2ccccc2N1C(=O)c1ccncc1 (stereo not given),-24.2%,-9.4,4.2%,10µM*,-2.5%
COc1ccc2cc(-c3nc4ccc(C(=O)O)cc4[nH]3)c(=O)oc2c1,10µM*,-16.4,x,x,1µM*
COCc1cc(C)nc(SCC(=O)Nc2cccc(C)c2C)c1C#N,-17.3%,u,u,-1.2%,x
CC(=O)c1ccc(N/C=C/C(=O)c2ccc(Br)cc2)cc1,x,78.8,9.7%,x,54.5%
Clc1ccc(C(c2ccccc2)N2CCNCC2)cc1 (stereo not given),-13.2%,44.7,11.2µM*,u,-4.3%
O=C1CN(/N=C/c2ccc([N+](=O)[O-])o2)C(=O)N1,u,-15.2,25.1µM*,u,-32.6%
CCCCCn1nc2ccccc2c1OC,x,-15.2,x,x,x
CC(C)(C)NC(=O)CSc1ncnc2c1nnn2Cc1ccccc1Cl,18.3µM*,31.9,u,u,u
CC(O)CNc1nc2sc3c(c2c(=O)n1CCc1ccccc1)CCCCC3 (stereo not given),25.9µM*,-27.7,-3.8%,u,13.2%
Cc1ccc(C23CC4CC(CC(C(=O)N5CCN(C)CC5)(C4)C2)C3)cc1,x,0.0,2.51µM*,-1.4%,u
Cc1cc(N2CCOCC2)c2c(N)c(Br)cc(C)c2n1,2.7%,-81.9*,u,-30.0%[46.1 µM],u
CCc1ccccc1NC(=O)CCNS(=O)(=O)c1ccc2c(c1)CCN2C(=O)C1CC1,-8.4%[46.1 µM],-5.3,x,x,-11.7%
CN(Cc1ccccc1)C(=O)CSc1nc(-c2ccc(F)cc2)cc(C(F)(F)F)n1,-12.2%[46.1 µM],-17.4,x,u,-27.6%
CS(=O)(=O)c1ccc(S(=O)CC(=O)OCc2ccccc2)c([N+](=O)[O-])c1 (stereo not given),u,-100.9*,u,u,8.91µM*
CCc1ccc(NC(=S)/N=C(\N)Nc2nc(C)c3cc(CC)ccc3n2)cc1,u,-28.4,15.8µM*,u,u
Cc1nn(-c2ccccc2)c(C)c1/C=N/NC(=O)c1ccccc1O,8.9%,33.5,29.4%,-1.7%,-5.9%
Cc1nn(-c2ccccc2)c(C)c1/C=N/NC(=O)c1cc(-c2cccs2)[nH]n1,u,-89.3*,u,u,u
CCOc1ccc(CCN2C(=S)N([C@@H](CC(C)C)CN3CCCC3CN3C(=S)NC[C@@H]3Cc3ccc(O)cc3)C[C@@H]2Cc2ccc(O)cc2)cc1 (stereo not given in full),x,-83.9*,11.2µM*,x,u
CCOC(=O)c1ccccc1OC(=O)CS(=O)c1ccccc1[N+](=O)[O-] (stereo not given),9.0%[46.1 µM],-10.2,14.2%,-0.9%[46.1 µM],1.1%
Cc1cc(C(=O)N/N=C/c2cccc([N+](=O)[O-])c2)c2ccccc2n1,-7.9%,-33.9,-14.9%,-0.9%,-28.8%
SMILES,Lassa entry inh,HCMV inh,HCV inh,MARV entry inh,FMDV inh
CC1(C(=O)N2CCN(c3ccccc3)CC2)CC1(Cl)Cl (stereo not given),3.4%[46.1 µM],-21.0,5.8%,-6.1%[46.1 µM],-10.0%
N=c1c2ccccc2nnn1-c1cccc(C(F)(F)F)c1,14.9%[46.1 µM],-60.6*,17.7%,-3.4%,1.7%
COCCCn1c(SCCc2ccccc2)nc2cc(OC)c(OC)cc2c1=N,x,-18.1,12.6µM*,x,u
O=C1C(Cl)=CC(=Nc2ccc(O)cc2)C=C1Cl,x,-78.7*,-4.0%,x,21.0%
COc1ccc(-n2ccc(-c3sc(NCc4cc(OC)c5c(c4)OCO5)nc3C)n2)cc1,x,x,x,x,-24.4%
COc1ccc2c3c(n(C)c2c1)[C@H](CO)N(C(=O)c1cccc(F)c1)CC31CN(C(=O)c2cccc(F)c2)C1,x,25.7,x,x,x
COc1ccc(-c2cc(C(F)(F)F)nc(SCCC(=O)Nc3cccc(O)c3)n2)cc1,13.8%[46.1 µM],u,x,u,-20.0%
Cc1ccc(-c2csc(NC(=O)COc3ccc(N(C)S(=O)(=O)c4ccc(C)cc4)cc3)n2)cc1,-2.6%,u,7.94µM*,u,-27.6%
COc1ccc2c(c1)CCC/C(C)=C/C(=O)c1ccccc1O2,x,3.4,x,x,x
Cc1cc(NC(=O)CSc2nc(-c3ccco3)cc(C(F)(F)F)n2)n(-c2ccccc2)n1,u,-32.1,31.6µM*,u,-5.0%
COc1ccc(NC(=O)c2cc(-c3cc(F)ccc3OC)n[nH]2)cc1OC,x,-21.0,x,x,-3.7%
C/C(CC(C)(C)C1CCCCC1)=N\NC(N)=S,16.4µM*,-87.8*,2.82µM*,u,x
O=C1O/C(=C\c2ccccc2)c2ccccc21,10.4%,-36.1,11.6%,-2.1%,56.9%
COc1cc(/C=N/NC(=O)c2cc(-c3ccccc3)nc3ccccc23)ccc1O,u,-67.2*,-8.6%,u,1.8%
C[C@@H](C(=O)NC1CCN(Cc2ccccc2)CC1)N1C(=O)N2CCc3c([nH]c4ccccc34)[C@@]2(C)C1=O,x,-13.0,7.94µM*,x,u
CCSc1ccccc1C(=O)N1CCN(c2ccc([N+](=O)[O-])cc2)CC1,u,-30.4,10µM*,u,u
O=C(C1COc2ccccc2O1)N1CCN(c2ccc([N+](=O)[O-])cc2)CC1 (stereo not given),7.3%,-12.9,22.4µM*,u,-0.3%
N#Cc1cc2c(nc1SCc1ccccc1)CCC2,2.1%,-12.7,-6.2%,0.9%,-0.3%
Cc1ccc(NC(=O)c2ccc3oc(=O)c(S(=O)(=O)c4ccccc4)cc3c2)cc1C,18.0%[46.1 µM],21.5,x,-0.1%[46.1 µM],28.2µM*
CCOC(=O)c1ccccc1NC(=O)Cn1c(-c2nonc2N)nc2ccccc21,u,-73.8*,u,0.0517µM*,0.0%
COc1ccc(F)cc1-c1cc(C(=O)Nc2ccc(C)c(NS(C)(=O)=O)c2)[nH]n1,x,-27.9,x,x,35.5µM*
Oc1ccc(Br)cc1-c1nc2cnccn2c1NC1CCCCC1,3.9%,u,u,u,x
